# SMN2 splice enh: enhancers of SMN2 splice variant expression. HEK293 SMN2-luciferase splicing reporter, luminescence, 30-36 h. Potency, µM (top dose mostly 46.1 µM), for inactives: at the highest dose activity change, positive = activation, usual class: activators. 210,000 compounds, 2.8% hits. AID 1458; note: % of control where 0% means no effect; nearly all actives have a fitted effect of over 55% in size
#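 HEK293 cells carry an SMN2 minigene-luciferase reporter in which exon 7 inclusion puts luciferase in frame. Cells were seeded at 2000 cells/well, attached for 10-12 hours, then exposed to compounds for 30-36 hours at 37C before ONE-Glo luminescence.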
# Rab9 promoter act: activators of Rab9 promoter; Huh7 Rab9 promoter-luciferase reporter, luminescence, 24 h; Potency, µM (top dose mostly 9.22 µM), for the others: at the highest dose activation, negative = inhibition, most hits filed as activators; 320,000 compounds, 2.8% hits; AID 485297; note: % of control where 0% means no effect; nearly all actives have a fitted effect of over 60% in size
#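 Rab9 promoter-driven luciferase in stably transfected Huh7 cells; 1500 cells/well rested 2 h, exposed to compound in DMSO for 24 h at 37 °C, 5% CO2. Luminescence read 10 min after adding luciferase reagent at ambient temperature.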
# p53 reactivation: mutant p53 re-activation in reporter cells. H1299 p53-A138V BP100-luciferase reporter, luminescence, 24 h. AID 504706. 320,000 compounds, 0.063% hits. Potency, µM (top dose mostly 92.2 µM), inactives show at the top dose activity change, positive = activation, most hits filed as activators; note: % of control where 0% means no effect; nearly all actives have a fitted effect of over 45% in size
#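 H1299 (p53-null), stable ts p53-A138V + BP100-Luc; 1000 cells/well, Opti-MEM/10% FBS; cpd 4 pt, 1:5; 24 h, 37 deg C, 5% CO2; detection reagent 10 min RT; luminescence.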
# NPC1 prom act: activators of NPC1 promoter | Huh7 NPC1 promoter luciferase reporter, 24 h | Potency, µM (titrated, usually from 9.22 µM), without a hit: at the highest dose activation, usual class: activators | 320,000 compounds, 2.4% hits | AID 485313; note: % of control where 0% means no effect; nearly all actives have a fitted effect of over 60% in size
#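 Stably transfected Huh7 (NPC1 promoter→luciferase), 1500 cells/well in Opti-MEM + 10% FBS, 2 h settle, then compound 24 h at 37 °C. Luminescence after 10 min with Amplite reagent.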
# FLuc counter: counter-screen for miR-21 project: firefly luciferase inhibitors or activators. purified FLuc, Km substrates, luminescence inhibition. 360,000 compounds, 6.9% hits. Potency, µM (highest dose often 57.5 µM), without a hit: at the top dose activity change, negative = inhibition, hits mostly inhibitors. P08659;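 note: plate controls were vehicle for no effect and reference inhibitor for full effect; nearly all actives have a fitted effect of over 55% in size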
# Target sequence (P08659 whole entry, looked up): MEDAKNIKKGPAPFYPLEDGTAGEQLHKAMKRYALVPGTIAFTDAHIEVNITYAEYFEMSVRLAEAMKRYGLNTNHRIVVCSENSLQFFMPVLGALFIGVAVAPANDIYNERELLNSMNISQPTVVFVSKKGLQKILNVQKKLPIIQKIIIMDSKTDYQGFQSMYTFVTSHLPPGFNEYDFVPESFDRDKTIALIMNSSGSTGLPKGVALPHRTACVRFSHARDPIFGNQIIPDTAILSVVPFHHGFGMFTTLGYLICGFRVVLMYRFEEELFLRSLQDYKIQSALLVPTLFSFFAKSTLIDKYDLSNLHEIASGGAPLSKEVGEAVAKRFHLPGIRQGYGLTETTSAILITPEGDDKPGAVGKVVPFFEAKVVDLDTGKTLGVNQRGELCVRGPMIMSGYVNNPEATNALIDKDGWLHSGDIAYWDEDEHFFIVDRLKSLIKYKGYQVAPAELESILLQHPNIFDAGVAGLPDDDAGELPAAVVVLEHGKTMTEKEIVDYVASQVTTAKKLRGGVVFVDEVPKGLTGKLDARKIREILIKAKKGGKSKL
#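 Purified P. pyralis luciferase (10nM final) with 10uM D-luciferin and 10uM ATP (Km levels) in 50mM Tris acetate pH 7.5, 10mM Mg acetate, 0.01% Tween-20, 0.05% BSA; qHTS 6-point titration, ~60 µM downward; luminescence read.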
# ELG1 genotoxic: genotoxicity induction in ELG1-luciferase HEK293T cells; Potency, µM (doses to about 46 µM), inactives show at the top dose activity change, positive = activation, most hits filed as activators; HEK293T ELG1-luciferase reporter, luminescence, 16 h; 330,000 compounds, 1.3% hits; AID 504466; note: % of control where 0% means no effect; nearly all actives have a fitted effect of over 60% in size
#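 After overnight (16 hr) compound treatment at 37 °C, ELG1-luciferase HEK293T cells were lysed with ONE-Glo; luminescence quantified 30 min later at room temperature.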
# Numbers without * were called inactive; ? = inconclusive; nt = not tested or not shown; [ ] = another dose, or the depositor's remark. This is a sample that favours compounds with a hit; in the whole collection about 7.4% have one here. Calls come from the whole dose curve; as a rule, active = well fitted curve in the direction sought with a large enough effect; inconclusive = small, poorly fitted or top-dose-only effect, or another doubt; inactive = no such curve, though single readings can be large; an effect the other way counts as inactive or inconclusive. Potency is the fitted concentration of half-maximal effect.
SMILES,SMN2 splice enh,Rab9 promoter act,p53 reactivation,NPC1 prom act,FLuc counter,ELG1 genotoxic
CCc1ccc(OCC(=O)O/N=C(\N)c2ccncc2)c(Br)c1,nt,2µM*,?,3.2µM*,7.6µM*,?
CCOC(=O)Cc1c(C)nc2c(-c3ccccc3)cnn2c1C,17%,28%,1%,14%,?,14%
COc1cccc(C2Nc3ccccc3C(=O)N2c2ccc(F)cc2)c1O (stereo not given),nt,?,?,?,-10%,?
Cc1ccc(C(=O)Nc2ccc(S(=O)(=O)N3CCCC3)cc2)cc1,nt,13%,1%,1%,?,3%
Cc1ccc(SCn2nnc3ccccc3c2=O)c(C)c1,16µM*,2.5µM*,3%,?,19µM*,?
CCc1cc2c(SCC(=O)O)ncnc2s1,26%,0%,-6%,-3%,1%,-27%
COc1cn(CC(=O)Nc2ccc(C)cc2C)c(CN2CCCCC2)cc1=O,nt,nt,nt,nt,-4%,nt
Cc1cccc(NC(=O)C2C3C=CC(C4CC34)C2C(=O)O)c1 (stereo not given),-29%,0%,24%,-1%,17µM*,6%
CCOC(=O)c1ccccc1NC(=O)Cn1ccn2nc(-c3ccc(OCC)cc3)cc2c1=O,nt,nt,nt,nt,-12%,nt
Cc1ccc2nc(NC(=O)CSc3nc4ccccc4o3)sc2c1,-11%,12%,11%,4%,-15%,?
O=C(CCCOc1ccc(Cl)cc1)N1CCCCCC1,20%,12%,25%,12%,-3%,16µM*
N/C(=N\OC(=O)COc1ccc2ccccc2c1)c1ccncc1,nt,2%,1%,-4%,?,-3%
Cc1ccc(NC(=O)c2c(C)oc3ccc(O)c(CN4CCCCC4)c23)c(C)c1,-8%,nt,nt,nt,-16%,nt
CS(=O)(=O)n1nc(-c2ccc(Cl)cc2)nc1SCc1ccccc1,22%,?,?,?,nt,15µM*
Cc1ccccc1N1CCN(c2ccc(NC(=O)C3CCCCC3C(=O)O)cc2)CC1 (stereo not given),-19%,1%,2%,0%,11µM*,1%
CSc1nc(-c2ccc(N(C)C)cc2)c(C#N)c(=O)n1C,nt,?,17%,?,12µM*,?
C=CCc1ccccc1OCCn1nnc2ccccc21,nt,6%,?,0%,-8%,0%
Cc1nc2sc(C(=O)OC(C)C)c(N)c2c(C)c1C,28%,4.5µM*,10%,-20%,-18%,14%
CSc1nc2sc3c(c2c(=O)n1-c1ccccc1)CCC(C(C)(C)C)C3 (stereo not given),3%,nt,nt,nt,1%,nt
CCn1cnc2cc(NCc3ccc(C)cc3)ccc21,13µM*,4µM*,?,2.8µM*,15µM*,8.2µM*
CCc1ccc(OCC(=O)N2CCc3ccccc32)cc1,nt,2.2µM*,?,3.5µM*,2.7µM*,?
CC(=O)Nc1ccc(NC(=O)CSc2nc3ccccc3o2)cc1,20%,3%,29%,14%,-2%,7%
Cc1cc(C(=O)Nc2ccccc2)oc1C,20µM*,2.8µM*,12%,?,12µM*,?
Cc1sc(NC(=O)c2ccc(Cl)s2)c(C(N)=O)c1C,10µM*,?,?,?,2.4µM*,1.6µM*
CCOCCCn1c(=N)c(C(=O)NCc2cccnc2)cc2c(=O)n3ccccc3nc21,-12%,nt,nt,nt,6%,nt
SMILES,SMN2 splice enh,Rab9 promoter act,p53 reactivation,NPC1 prom act,FLuc counter,ELG1 genotoxic
c1ccc(-c2nc(-c3cccs3)c(NC3CCCCC3)o2)cc1,-1%,nt,nt,nt,nt,nt
Cc1ccc2oc(-c3cc(NC(=O)/C=C/c4ccco4)ccc3Cl)nc2c1,-5%,nt,nt,nt,?,nt
COC(=O)c1ccc(COn2nnc3ccccc32)cc1,13µM*,1µM*,?,1.1µM*,6.7µM*,?
C/C=C\C=C/C(=O)Nc1cccc(C2=NOC3(C2)C[C@H](C(N)=O)N(C(=O)Cc2ccc([N+](=O)[O-])cc2)C3)c1 (stereo not given in full),nt,1%,3%,-1%,21µM*,8%
COc1ccc(C(C(=O)NC(C)(C)C)N(C(=O)CCC(=O)Nc2cc(C)on2)c2cccc(C)c2C)cc1 (stereo not given),nt,14%,1%,-3%,0%,-3%
CC(=O)N1CCc2c(sc3c2c(=O)n(-c2ccccc2Cl)c(=O)n3Cc2cccc(C)c2)C1,nt,nt,nt,nt,5%,nt
CCOC(=O)C1=C(C)NC2=C(C(=O)CC(C)(C)C2)C1c1coc2ccccc2c1=O (stereo not given),1%,-2%,-8%,0%,1%,0%
Cc1nc2ccc(NC(=S)NC3CCCCC3)cc2nc1C,17%,3.5µM*,16%,?,17µM*,6%
CC(=O)c1ccc(NC(=O)COc2ccccc2-c2nc(C)no2)cc1,nt,nt,nt,nt,-7%,nt
COc1ccc(-c2csc(-n3cccn3)n2)cc1,nt,1.4µM*,?,2.5µM*,3.8µM*,?
CN1CCN(c2ncc3c(n2)CCN(Cc2ccc(Br)s2)C3)CC1,nt,nt,nt,nt,1%,nt
C/C(=N\Nc1nncc2ccccc12)c1ccc(O)cc1,nt,0.71µM*,?,1.3µM*,0.95µM*,28%
CC#CCN1c2ccccc2[C@]23C[C@@H](C(=O)OC)N(S(=O)(=O)c4ccc(Br)cc4)C2=NC(C(=O)OC)=C(C(=O)OC)[C@H]13,-3%[9.22 µM],nt,nt,nt,nt,nt
CCOC(=O)c1cccc(NC(=O)CCc2c(C)nn(-c3ccc(N4CCCCC4)nn3)c2C)c1,nt,nt,nt,nt,11µM*,nt
Cc1oc2ncn(CC(C)C)c(=O)c2c1C(=O)NCCc1ccccc1,nt,nt,nt,nt,1%,nt
Cc1cc(NC(=O)c2ccoc2C)ccc1Br,nt,?,?,?,7.6µM*,?
CCC(NC(=O)c1ccccc1NC(=O)c1ccc(C)cc1)C(=O)O (stereo not given),2%,20%,26%,10%,13µM*,?
Cc1ccc2nc(-c3ccc(Cl)cc3)cc(C(=O)OCC(=O)c3ccccc3)c2c1,-5%,nt,nt,nt,-19%,nt
Fc1ccc(CSc2nnc(-c3ccco3)o2)cc1,nt,?,16%,?,?,15%

# Bioassay records (PubChem)
